In PubChem BioAssay (NCI) one finds growth data, which are given here for 37 compounds.

This is part of a sample that, as a whole, favours compounds with a hit. Of some 83,000 tested, about 20% had one in any assay.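 Cells were grown in 96-well plates and exposed to the test compound at a single concentration for 48 hours; results are reported as percent growth, with values below 10 considered active.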 Values without a mark were called inactive.

The assay has as its system UACC-62 melanoma. Nature of the assay: NCI-60 one-dose screen, 48 h (100 = growth as untreated, 0 = no growth, -100 = all killed). To be noted: 10 µM unless noted.
For the compound `CCCCCC(=O)OCCC1CCCCC1`, the growth was 104%. As to `CC(C)OCC(CCl)OC(=O)Nc1ccccc1` (configuration not stated), the growth is 101%. To `Oc1cccc(CNC2CCCCC2)c1` belongs 96.5%; to `C=CCC(OC(C)=O)c1ccc(OC)c(OC)c1` (configuration not stated), 107%.

For `COC1OC(CO)C(OC)C(O)C1O` (configuration not stated), the growth was 96.2%. The result for `O=S(Cc1ccccc1)/C(=C/NC(=S)Nc1ccccc1)c1ccccc1` (configuration not stated) reads 103%.

Regarding `Oc1ccc(N=Cc2ccc(OCc3ccccc3)cc2)cc1`, the growth was 88.6%.

`CCCCCCCCCCCCCCCCCC(=O)NCCNC(=O)CCCCCCCCCCCCCCCCC`: the growth was 104%. The result for `O=C1C=C(c2ccccc2)C(O)(c2ccccc2)C1` (configuration not stated) reads 92.3%. For the compound `Nc1ncc([N+](=O)[O-])cn1`, the growth is 98.9%.

Regarding `CCN(C(C)=O)c1ccc([N+](=O)[O-])cc1`, the growth was 97.5%. In the case of `C1C[S+]2CC[S+]1CC2`, the growth was 104%.

Consider `NC(=O)OCCO`, for which the growth was 100%.

As for `COC1CC(OC(=O)c2ccc([N+](=O)[O-])cc2)C(COC(=O)c2ccc([N+](=O)[O-])cc2)O1` (configuration not stated), the growth was 98.1%. Regarding `CC(=O)c1cc(O)ccc1O`, the growth was 96.6%.

On to `Cc1c(Cl)cccc1NC(=S)NC(=O)c1ccccc1`, for which the growth was 92.7%.

Turning to `Cc1cc(Cl)cc(Cc2cc(Cl)cc(C)c2O)c1O`, the growth was 16.1%. On to `CCCOCc1cn[nH]n1`, for which the growth was 98.2%. For the compound `Cc1ccc(C(C)C)c(OCC(=O)O)c1`, the growth is 100%. On to `OC(CBr)CCBr` (configuration not stated), for which the growth was 95.1%. `CC(CCC#N)(CCC#N)C(=O)c1ccccc1`: the growth is 104%. `CCC(=O)Oc1c(C)cc(O)c2ccccc12`: the growth is 67.3%. The result for `COCC(N)=O` reads 109%. As to `Cc1cc(C)cc(OCC(=O)O)c1`, the growth was 98.5%. On to `CCOC(OCC)C(=O)c1ccccc1`, for which the growth was 111%. `Cc1ccnc(Nc2nc3ccccc3[nH]2)n1`: the growth is 113%. Consider `O=C(NC(=S)N1CC=CCC1)c1ccccc1`, for which the growth is 107%.

Take `COc1cc(OC)c(NC(=O)C(Sc2nc(C)cc(C)c2C#N)c2ccccc2)cc1Cl` (configuration not stated): the growth was 94.6%. The result for `O=S(=O)(O)c1cccc2cccnc12` reads 109%; that for `CC(C)(CC(=O)O)CC(=O)O`, 98.7%. For the compound `CC(=O)N(C)N=Nc1ccc(C)cc1`, the growth is 101%. The result for `CC(=O)c1cccs1` reads 94.2%; that for `CSCC[C@@H]1C(=O)N(C)[C@H](C(C)(C)C)N1C(=O)c1ccccc1`, 101%; that for `CC1=CC(=Nc2ccc(N(C)C)cc2)C=C(C)C1=O`, 37.7%. The result for `OC(CCN1CCCCC1)(c1ccccc1)c1ccccc1` reads 106%.

For `CCOC(=O)c1ccc(NC(=O)Nc2nccs2)cc1`, the growth was 31.8%. To `O=CNCCc1ccccc1` belongs 96.8%.
